PubChem BioAssay (NCI)
The panel holds about 83,000 compounds, 20% with a hit somewhere; the sample as a whole holds those more often.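 Results are percent growth after 48 hours of single-concentration exposure. 100 means growth as in untreated cells, lower positive values show inhibition; negative values down to -100 show cell death.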 Unmarked numbers belong to inactive results. Active and inactive are the calls of the source. The calls were made as follows: active = growth percent below 10; inactive = the rest.

Tested on: A549/ATCC NSCLC
Assay: NCI-60 one-dose screen, 48 h (100 = growth as untreated, 0 = no growth, -100 = all killed)
Conditions: 10 µM unless noted

First: N#CC1=C(N)Oc2c(c(N)nn2-c2ccccc2)C1c1ccc(Cl)cc1Cl (configuration not stated)
Second: N#CC1=C(N)Oc2c(sc3c(F)cccc23)C1c1ccc(Cl)cc1 (configuration not stated)
The growth of the first is higher: 108% for the first, 38% for the second.

Going from C=C(C)[C@@H]1CC[C@]2(C=O)CC[C@]3(C)[C@H](CC[C@@H]4[C@@]5(C)C/C(=C/c6cccnc6)C(=O)C(C)(C)[C@@H]5CC[C@]43C)[C@@H]12 to C=C(C)[C@@H]1CC[C@]2(/C=N/Nc3ccncc3)CC[C@]3(C)[C@H](CC[C@@H]4[C@@]5(C)CCCNC(C)(C)[C@@H]5CC[C@]43C)[C@@H]12, the growth rises from 57.1% to 78%.

First: C=C(C)[C@@H]1CC[C@]2(C(=O)N3CCN(CC)CC3)CC[C@]3(C)[C@H](CC[C@@H]4[C@@](C)(CCC(=O)N5CCN(CC)CC5)[C@H](C(=C)C)CC[C@]43C)[C@@H]12
Second: CCN1CCN(C(=O)[C@]23CCC(C)(C)C[C@H]2C2=CC[C@@H]4[C@@]5(C)CC/C(=N/O)C(C)(C)[C@@H]5CC[C@@]4(C)[C@]2(C)CC3)CC1
The growth of the first is lower: 57.4% for the first, 74% for the second.

Compared with O=C1c2cccc3cccc(c23)C(=O)N1CC#Cc1ccc2c3c(cccc13)C(=O)N(CCN1CCNCC1)C2=O, C/C(Cc1ccc(Cl)cc1)=C(/c1ccc(Cl)cc1)c1ccc(OCCN2CCCC2)cc1 is lower in growth: 109% for the first, 69.8% for the second.

Compared with Cc1ccnc2c(OCc3ccccc3)cccc12, Cc1ccccc1-c1nc(C(Cl)Cl)nc2cc(-c3ccccc3)nn12 is lower in growth: 93.5% for the first, 25.1% for the second.

Going from C=CC(=O)N[C@H](Cc1ccc(-c2cc(Cl)cc(Cl)c2)cc1)[C@H](O)[C@@H](O)C(=O)O to COc1ccc2[nH]c(-c3ccc(Cl)cc3)cc(=O)c2c1, the growth rises from 72% to 96.3%.

Going from C=COCCCCCCCCCCCCCCCCCC to CCCCC/C(=C\c1ccccc1)C1OC(C)C(C)O1 (configuration not stated), the growth falls from 79.5% to 68.5%.

Compared with CN1CCN(c2nc(-c3csc(-c4cccs4)n3)cc3ccccc23)CC1, COc1ccc2c(c1)c(-c1nc(-c3c[nH]c4ncccc34)cs1)cn2CCNC(=O)OC(C)(C)C is higher in growth: 47.9% for the first, 72.6% for the second.

Compared with O=C(O[C@@H]1Cc2c(O)cc(O)cc2O[C@@H]1c1cc(O)c(O)c(O)c1)c1cc(O)c2c(c1)OCO2, COc1cc(-c2cc3ncccc3c3[nH]c(=O)c4cccnc4c23)cc(OC)c1OC is lower in growth: 82.5% for the first, 23.8% for the second.

Compared with Cc1cc(N(CCCNc2ccnc3cc(Cl)ccc23)Cc2ccco2)nc(N2CCOCC2)n1, COc1cc2c(cc1-c1c(C)noc1C)ncc1nc(C3CCCCC3)n([C@@H](C)COC(F)F)c12 is lower in growth: 83.1% for the first, 33.2% for the second.

Compared with Cn1c(/C(C#N)=C/c2ccc3ccccc3c2)cc2ccccc21, COc1cc(/C=C/c2cc(/C=C/c3ccc(O)c(OC)c3)n(-c3ccccc3)c(=O)n2)ccc1O is higher in growth: 29.8% for the first, 90.6% for the second.

First: CN(CSc1ccc(Cl)cc1)c1ccc(CSc2ccc(Cl)cc2)cc1
Second: CC1(C)NC2=C(C(Nc3cccnc3)N1)C(c1ccc([N+](=O)[O-])cc1)C(C(=O)c1ccc(N=[N+]=[N-])cc1)O2 (configuration not stated)
The growth of the first is lower: 50.5% for the first, 104% for the second.

Going from COc1ccc(C2C(C#N)=C(N)Oc3c2sc2c(F)cccc32)cc1 (configuration not stated) to Brc1cnc2[nH]cc(-c3nnc(-c4ccccc4)o3)c2c1, the growth rises from 36.7% to 81.2%.

Compared with CCN1CCN(C(=O)[C@]23CC[C@@H](C)[C@H](C)[C@H]2C2=CC[C@@H]4[C@@]5(C)C/C(=C/c6cccc(OC)c6OC)C(=O)C(C)(C)[C@@H]5CC[C@@]4(C)[C@]2(C)CC3)CC1, CC(=O)OC[C@]12CC[C@@H](/C(C)=N/O)[C@@H]1[C@H]1CC[C@@H]3[C@@]4(C)CCCNC(C)(C)[C@@H]4CC[C@@]3(C)[C@]1(C)CC2 is higher in growth: 36.1% for the first, 64.6% for the second.

COc1cc2ncnc(Nc3ccc(Oc4ccnc(C)c4)c(C)c3)c2cc1NC(=O)CC1CCSS1 (configuration not stated) was tested, and the growth was -63.8% (active).
O=C1/C(=C\C(Cl)=C/c2ccc([N+](=O)[O-])cc2)SC(=S)N1CCc1ccc(O)cc1 was tested, and the growth was 3.64% (active).
For Brc1ccc2c(c1)c(-c1nc(-c3c[nH]c4ncccc34)cs1)cn2CCCN1CCCCC1, the growth was -69.6% (active).
CCNCCCn1c2c(c3ccc([N+](=O)[O-])cc3c1=O)C(=O)c1cc(OC)cnc1-2 was tested, and the growth was -81.8% (active).
